Measured values reported in the supplement of paper PMC10646978.
± gives the standard deviation.

Assays:
Settings in all cases: modulator concentration 10 µM
[1] = system: RAW-Dual (murine macrophage reporter line); test: NF-kB reporter (SEAP) activity fold change vs agonist alone; higher = enhanced NF-kB activity
How it was run: (§1)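 RAW-Dual murine macrophage reporter cells were seeded at 50 000 per well in 384-well plates and pre-incubated 1 hour at 37 °C with compound pin-transferred to 10 μM final. After 1 hour, a PRR agonist was added and cells incubated overnight. Supernatant NF-κB (SEAP, QUANTI-Blue, 620 nm absorbance) and IRF (Lucia luciferase, QUANTI-Luc, luminescence) signals were divided by the mean agonist-only control on the same plate to give fold change. Two replicate plates were averaged, with errors by propagation.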

[2] = system: RAW-Dual (murine macrophage reporter line); test: IRF reporter (Lucia luciferase) activity fold change vs agonist alone; higher = enhanced IRF activity
How it was run: as §1

[3] = system: RAW-Dual (murine macrophage reporter line); test: viability score (confluency relative to resting cells, overnight) (fraction); higher = more viable, active = viable (0.7 or more)
How it was run: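 Overnight exposure to 10 μM final compound was carried out on RAW-Dual macrophages in 384-well plates. IncuCyte software generated two confluency masks over all wells imaged with IncuCyte. The viability score gives confluency in relation to resting cells. A compound met the cutoff if each mask exceeded 70% of resting cells.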

[4] = agonist: CpG ODN 1826 0.5 ug/mL

| SMILES | NF-kB reporter [1, 4] | NF-kB reporter ([1]; agonist: LPS 0.1 ug/mL) | NF-kB reporter ([1]; agonist: MPLA […]) | IRF reporter ([2]; agonist: 3'3'-cGAMP 10 ug/mL) | IRF reporter ([2]; agonist: LPS 0.1 ug/mL) | IRF reporter ([2]; agonist: MPLA […]) | viability score [3] |
| --- | --- | --- | --- | --- | --- | --- | --- |
| Cc1cc(NC(=O)c2ccoc2COc2ccccc2)no1 | 1.17 ± 0.063 | 1.08 ± 0.093 | 1.32 ± 0.071 | 1.21 ± 0.061 | 1.21 ± 0.23 | 1.46 ± 0.38 | 0.962 (active) |
| Cc1ccc(S(=O)(=O)N=C(Nc2ccc([N+](=O)[O-])cc2)c2ccccc2)cc1 | 1.06 ± 0.075 | 1.13 ± 0.074 | 0.928 ± 0.06 | 0.958 ± 0.032 | 1.39 ± 0.32 | 1.22 ± 0.16 | 1 (active) |
| CNC(=O)[C@H](Cc1ccccc1)NC(=O)[C@H](CC(C)C)[C@H](CSc1cccs1)C(=O)NO | 1.23 ± 0.093 | 1.22 ± 0.13 | 1.01 ± 0.048 | 0.96 ± 0.15 | 1.05 ± 0.15 | 0.947 ± 0.28 | 0.999 (active) |
| COc1ccc(S(=O)(=O)NCc2cccnc2-c2cnn(C)c2)cc1Cl | 1.1 ± 0.055 | 1.15 ± 0.12 | 1.04 ± 0.06 | 1.17 ± 0.058 | 1.11 ± 0.072 | 1.04 ± 0.19 | 0.999 (active) |
| N#CC[C@@H](C1CCCC1)n1cc(-c2ncnc3[nH]ccc23)cn1 | 1.95 ± 0.28 | 0.915 ± 0.29 | 0.914 ± 0.051 | 0.164 ± 0.0051 | 0.359 ± 0.081 | 0.595 ± 0.067 | 0.999 (active) |
| CC(=O)Oc1ccc2c(c1)c(C(C)=O)c(C)n2C | 0.859 ± 0.071 | 0.972 ± 0.1 | 0.963 ± 0.091 | 0.783 ± 0.028 | 1.13 ± 0.15 | 1.27 ± 0.25 | 1.02 (active) |
| CCc1cc(=O)oc2c(C)c(OCC(=O)c3ccc(OC)cc3)ccc12 | 0.804 ± 0.066 | 0.837 ± 0.039 | 1.06 ± 0.11 | 0.925 ± 0.062 | 1.45 ± 0.084 | 1.62 ± 0.14 | 1.01 (active) |
| Cc1ccc(C(=O)c2ccc(CC(=O)O)n2C)cc1 | 0.949 ± 0.071 | 1.01 ± 0.064 | 1.02 ± 0.048 | 0.995 ± 0.086 | 0.993 ± 0.1 | 1.02 ± 0.092 | 1 (active) |
| CC(=O)NO | 0.863 ± 0.12 | 0.93 ± 0.071 | 0.953 ± 0.053 | 0.834 ± 0.068 | 0.901 ± 0.15 | 0.977 ± 0.092 | 1 (active) |
| O=C(c1ccc(S(=O)(=O)N2CCCC2)cc1)N1CC(Nc2ccncn2)C1 | 0.978 ± 0.1 | 0.986 ± 0.086 | 0.921 ± 0.057 | 0.969 ± 0.071 | 1.23 ± 0.13 | 1.06 ± 0.095 | 1 (active) |
| O=C(NN=Cc1c(O)ccc2ccccc12)c1ccccc1 | 1.48 ± 0.12 | 1.19 ± 0.08 | 1.12 ± 0.054 | 0.752 ± 0.11 | 1.23 ± 0.077 | 1.14 ± 0.12 | 0.979 (active) |
| COC(=O)C1=C(C)NC(C)=C(C(=O)OCCN(C)Cc2ccccc2)C1c1cccc([N+](=O)[O-])c1 (configuration not stated) | 0.317 ± 0.079 | 0.753 ± 0.06 | 0.72 ± 0.05 | 0.324 ± 0.028 | 1.14 ± 0.24 | 1.15 ± 0.12 | 0.982 (active) |
| CCOC(=O)c1ccccc1NC(=O)CN(c1cc(Cl)ccc1OC)S(C)(=O)=O | 1.02 ± 0.15 | 1.09 ± 0.067 | 0.897 ± 0.054 | 1.02 ± 0.029 | 1.38 ± 0.2 | 1.14 ± 0.14 | 1.01 (active) |
| c1ccc2sc(SCCCCSc3nc4ccccc4s3)nc2c1 | 1.11 ± 0.087 | 1.02 ± 0.1 | 0.938 ± 0.035 | 0.953 ± 0.14 | 1.06 ± 0.1 | 0.977 ± 0.17 | 0.998 (active) |
| COc1cc(C(=O)NCCCCc2ccccc2)cc(OC)c1OC | 1.09 ± 0.095 | 1.04 ± 0.068 | 0.994 ± 0.034 | 0.906 ± 0.14 | 0.993 ± 0.068 | 0.983 ± 0.14 | 0.995 (active) |
| CCCCSc1nnc2c(n1)OC(c1cccc(C)n1)Nc1ccc(Br)cc1-2 (configuration not stated) | 0.922 ± 0.073 | 1.05 ± 0.07 | 0.97 ± 0.045 | 0.985 ± 0.14 | 1.02 ± 0.068 | 0.921 ± 0.11 | 1 (active) |
| CC1=C(C(=O)OCc2ccc3c(c2)OCO3)C(c2ccc(Cl)c(Cl)c2)NC(=O)N1 (configuration not stated) | 1.04 ± 0.17 | 1.13 ± 0.083 | 1.11 ± 0.1 | 0.458 ± 0.025 | 0.712 ± 0.093 | 0.772 ± 0.15 | 1.01 (active) |
| c1ccc(C2=Nc3ccccc3N=C(c3ccccc3)c3ccccc32)cc1 | 0.676 ± 0.039 | 1.18 ± 0.13 | 1.08 ± 0.066 | 0.914 ± 0.036 | 1.2 ± 0.1 | 1.01 ± 0.096 | 0.979 (active) |
| CN(C)CCN(Cc1ccccc1)Cc1cccc(Cl)c1 | 0.976 ± 0.057 | 0.928 ± 0.16 | 1.05 ± 0.044 | 0.838 ± 0.04 | 1.02 ± 0.048 | 0.87 ± 0.1 | 0.999 (active) |
| COc1ccccc1N1C(=O)C(=Cc2ccc3c(c2)OCO3)SC1=S | 0.99 ± 0.16 | 1.05 ± 0.17 | 0.945 ± 0.14 | 0.951 ± 0.046 | 1.2 ± 0.24 | 1.22 ± 0.36 | 0.999 (active) |
| Nc1ccn([C@H]2CC[C@@H](CO)O2)c(=O)n1 | 1.05 ± 0.13 | 1.1 ± 0.081 | 1.02 ± 0.09 | 1.03 ± 0.088 | 0.976 ± 0.06 | 1.02 ± 0.081 | 0.995 (active) |
| O=C(O)CCCCC1CCSS1 (configuration not stated) | 0.761 ± 0.034 | 0.968 ± 0.077 | 1.05 ± 0.056 | 1.03 ± 0.047 | 1.33 ± 0.33 | 1.51 ± 0.52 | 0.978 (active) |
| Cl.O=C1Cc2cc(CCN3CCN(c4nsc5ccccc45)CC3)c(Cl)cc2N1 | 0.0947 ± 0.013 | 1.06 ± 0.24 | 0.85 ± 0.059 | 0.646 ± 0.027 | 1.24 ± 0.24 | 1.01 ± 0.076 | 0.983 (active) |
| COc1ccc(Cl)cc1C(=O)Nc1cc(C(F)(F)F)cc(C(F)(F)F)c1 | 1.03 ± 0.082 | 1.01 ± 0.059 | 0.962 ± 0.086 | 0.966 ± 0.024 | 1.54 ± 0.26 | 1.19 ± 0.23 | 1.01 (active) |
| CCOC(=O)c1c(N2C(=O)C3C4C=CC(O4)C3C2=O)sc2c1CCCC2 (configuration not stated) | 0.87 ± 0.067 | 0.792 ± 0.11 | 0.77 ± 0.092 | 0.775 ± 0.038 | 0.962 ± 0.12 | 0.967 ± 0.18 | 0.934 (active) |
| CC#CCn1c(N2CCC[C@@H](N)C2)nc2c1c(=O)n(Cc1nc(C)c3ccccc3n1)c(=O)n2C | 1.05 ± 0.14 | 1.13 ± 0.22 | 1.02 ± 0.064 | 0.944 ± 0.035 | 1.34 ± 0.38 | 1.14 ± 0.16 | 1.01 (active) |
